# Assay results from PubChem BioAssay AID411 (National Center for Advancing Translational Sciences (NCATS), 2006).
# In all, about 72,000 compounds went through this assay and about 1,600 (2.2%) were called active. The entries come from a sample that favours actives as a whole. Entries that show only a call come without a potency. Unmarked numbers belong to inactive results. Calls follow the shape of the dose curve; as a rule, active = well fitted inhibition curve with a large enough effect; inconclusive = small, poorly fitted or top-dose-only effect; inactive = flat fitted curve, though single readings scatter.
# Biological target: Luciferin 4-monooxygenase (Photinus pyralis) (UniProt P08659)
# Sequence (P08659 whole entry, looked up): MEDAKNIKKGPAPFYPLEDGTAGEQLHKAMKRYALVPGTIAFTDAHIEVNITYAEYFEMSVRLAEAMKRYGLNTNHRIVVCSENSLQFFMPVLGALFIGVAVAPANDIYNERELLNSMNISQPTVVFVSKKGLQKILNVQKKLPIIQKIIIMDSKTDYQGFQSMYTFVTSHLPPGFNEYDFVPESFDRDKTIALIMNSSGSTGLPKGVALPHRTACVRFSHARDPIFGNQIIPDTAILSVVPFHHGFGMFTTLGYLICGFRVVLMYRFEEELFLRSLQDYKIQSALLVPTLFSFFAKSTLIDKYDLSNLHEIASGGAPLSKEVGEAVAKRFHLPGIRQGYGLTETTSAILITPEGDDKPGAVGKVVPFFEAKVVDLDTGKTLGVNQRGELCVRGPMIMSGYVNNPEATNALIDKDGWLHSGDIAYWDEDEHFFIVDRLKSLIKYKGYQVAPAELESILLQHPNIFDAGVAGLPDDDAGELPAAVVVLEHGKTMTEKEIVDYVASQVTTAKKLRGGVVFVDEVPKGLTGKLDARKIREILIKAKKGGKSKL
# Experiment: qHTS Assay for Inhibitors of Firefly Luciferase; also: nearly all actives have a fitted effect of over 40% in size
# Conditions: purified firefly luciferase, luminescence, 8 min; series mostly up to 57.1 µM
# Experimental: To aid in the interpretation of high-throughput screening (HTS) results derived from luciferase-based assays, we used quantitative HTS, an approach that defines the concentration-response behavior of each library sample, to profile the ATP-dependent luciferase from Photinus pyralis against more than 72 000 samples. Luciferase (PKLight, Cambrex Corporation) was assayed for its ability to generate light using ATP and luciferin as substrates. The ATP concentration in the assay (10 uM) was within the linear range of enzyme activity for the assay conditions used. See following reference for further details: [1] Auld DS, Southall NT, Jadhav A, Johnson RL, Diller DJ, Simeonov A, Austin CP, Inglese J. Characterization of chemical libraries for luciferase inhibitory activity. J Med Chem. 2008 Apr 24;51(8):2372-86. Auld DS, Zhang YQ, Southall NT, Rai G, Landsman M, Maclure J, Langevin D, Thomas CJ, Austin CP, Inglese J. A Basis for Reduced Chemical Library Inhibition of Firefly Luciferase Obtained from Directed Evolution. J. Med. Chem., 2009, 52 (5), pp 1450#1458 [3] Auld DS, Thorne N, Nguyen DT, Inglese J. A specific mechanism for nonspecific activation in reporter-gene assays. ACS Chem Biol. 2008 Aug 15;3(8):463-70. Auld DS, Thorne N, Maguire WF, Inglese J. Mechanism of PTC124 activity in cell-based luciferase assays of nonsense codon suppression. Proc Natl Acad Sci U S A. 2009 Mar 3;106(9):3585-90. Inglese J, Auld DS, Jadhav A, Johnson RL, Simeonov A, Yasgar A, Zheng W, Austin CP. Quantitative high-throughput screening: a titration-based approach that efficiently identifies biological activities in large chemical libraries. Proc Natl Acad Sci U S A. 2006 Aug 1;103(31):11473-8.
# Four uL of substrate mix (final concentration, 50 mM imidazole pH 7.2, 50 mM KCl, 7 mM MgCl2, 10 uM ATP, 0.01% Tween 20, 0.05% BSA) was dispensed into white 1536 well plates. Twenty-three nL of compound was delivered by a pin tool and 2 uL of luciferase detector mix (PKLight, Cambrex) was added. Following 8-minute incubation at ambient temperature, luminescence was measured by a ViewLux (Perkin Elmer) at 5 seconds exposure/plate.
# Potency is read from the fitted curve at half-maximal effect.
Compound,Potency,"activity change, negative = inhibition"
O=C(c1cccc(C(=O)N2CCc3ccccc32)n1)N1CCc2ccccc21,inactive,–
COCCNc1ncnc2ccc(-c3cccnc3)cc12,–,-1.48% [at 2.29 µM]
CN(C(=O)c1ccno1)c1nnc(-c2cccnc2)s1,inactive,–
Cc1ccc(NC(=O)CSc2nnc(-c3cnccn3)n2Cc2ccco2)cc1C,inactive,–
Cc1noc(C)c1C(=O)Nc1ccccn1,inactive,–
O=C(c1cnn2ccccc12)N1CCc2ccccc21,12.6 µM (active),–
Cc1ccc2nc(-c3ccc(SCC(=O)Nc4cc(C)on4)nc3)[nH]c2c1,2.51 µM (active),–
Cc1nc2ccc(NC(=O)N3CCC(c4ccccc4)C3)cc2nc1C (centres undefined),inactive,–
Brc1cccc(-c2nnc3n2CCC3)c1,inactive,–
COc1ccc(N=Cc2c(O)[nH]c3ccccc23)cc1OC,15.8 µM (active),–
CN1CCc2[nH]nc(-c3n[nH]c4c3CN(C)CC4)c2C1,–,2.79% [at 11.4 µM]
Cn1c(-c2ccco2)nc2cc3ccccc3cc21,0.501 µM (active),–
O=C1C(c2ccccn2)=[N+]([O-])c2ccccc21,inactive,–
Cn1c(=NC(=O)CSCC(=O)N2CCCCC2)sc2ccccc21,inactive,–
FC(F)Oc1ccccc1C1CC(c2ccc(Br)s2)Nc2ncnn21 (centres undefined),inactive,–
N[C@H](C(=O)O)c1ccc(C(=O)O)c(O)c1,inactive,–
CCCC(=O)N1c2ccc(-c3csc(N)n3)cc2CC1C (centres undefined),12.6 µM (active),–
Cc1nc2ccccc2c(=O)n1CCCn1ccnc1,inactive,–
CCOC(=O)Cc1csc(NC(=O)C(C)(C)C)n1,inactive,–
O=C(NCc1cn2ccsc2n1)Nc1ccc(Cl)cc1,inactive,–
O=C(Nc1cccnc1)c1ccc2c(c1)OCO2,inactive,–
Cn1c(=NC(=O)CSCC(=O)N2CCOCC2)sc2ccccc21,inactive,–
CCOC(=O)Cc1csc(NC(=O)Nc2ccccc2)n1,12.6 µM (active),–
Cc1ccnc(N2CCC(C(=O)NC3CCCCCC3)CC2)n1,inactive,–
CNc1nc(-c2ccccc2OC)nc2ccccc12,–,-0.211% [at 2.29 µM]
CCOc1cccc(C(=O)Nc2cccnc2)c1,inactive,–
CC1=C(C(=O)OCc2ccccc2)C(c2ccco2)n2ncnc2N1 (centres undefined),inactive,–
CCn1nnc(NC(=O)c2c(OC)cccc2OC)n1,inactive,–
COc1ccc2occ(C(=O)c3ccc(N=C(C)N(C)C)cc3)c2c1,inactive,–
